The panel holds about 79,000 compounds, 15% with a hit somewhere; the sample as a whole holds those more often. Rule as the data show it: active = growth inhibition above about 70%; inactive = the rest.
Key:
[1] = NCI Yeast Anticancer Drug Screen. Data for the rad50 strain (AID 155);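 also: 0% = growth of vehicle-only cultures of the same strain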; conditions: S. cerevisiae rad50 strain growth inhibition; at 50.0 µM; active compounds read high
In short: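 DNA repair mutant yeast, compound exposure, growth read-out; inhibition is taken relative to vehicle.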

[2] = NCI Yeast Anticancer Drug Screen. Data for the mec2-1 strain (AID 157); conditions: S. cerevisiae mec2-1 strain, at 50.0 µM, active compounds read high
In short: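 Cells of the genetically defined mec2-1 yeast strain are incubated with test compound. Inhibition of growth is calculated against vehicle-treated controls.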

[3] = NCI Yeast Anticancer Drug Screen. Data for the sgs1 mgt1 strain (AID 161);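 also: 0% = growth of cultures given vehicle only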; conditions: S. cerevisiae sgs1 mgt1 strain, at 50.0 µM, active compounds read high
In short: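 Test agents were incubated with a DNA-repair-mutant yeast strain. Growth was then read and compared against vehicle-treated controls.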

[4] = NCI Yeast Anticancer Drug Screen. Data for the cln2 rad14 strain (AID 165);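 also: 0% = growth equal to vehicle treated cultures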; conditions: S. cerevisiae cln2 rad14 strain, at 50.0 µM, active compounds read high
In short: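 The screen exposed genetically defined yeast (cln2 rad14) to test compounds and scored growth inhibition relative to vehicle-treated controls.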

[5] = NCI Yeast Anticancer Drug Screen. Data for the bub3 strain (AID 167); conditions: S. cerevisiae bub3 mutant strain, at 50.0 µM, active compounds read high
In short: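 In this screen, a yeast mutant lacking normal mitotic checkpoint function is challenged with compound. Relative growth versus vehicle gives the inhibition value.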

[6] = NCI Yeast Anticancer Drug Screen. Data for the mlh1 rad18 strain (AID 175); conditions: S. cerevisiae mlh1 rad18 strain growth inhibition; at 50.0 µM; active compounds read high
In short: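 Compound-treated yeast growth, normalised to vehicle controls. Strain bears defined DNA repair mutations.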

Measured: growth inhibition

Clc1ccccc1-c1c2ccccc2cc2c1ccc1ccccc12
inactive: [1] -12.1% | [2] -14.5% | [3] -7.75% | [4] -0.85% | [5] 5.45% | [6] -4.7%

CC(=O)NCCSSCCCCS(=O)O
inactive: [1] -19.1% | [2] -20.1% | [3] 7.85% | [4] 11.3% | [5] 6.05% | [6] -5.35%

CC(OC(=O)CC(c1ccccc1)N1CCCCC1)c1ccccc1 (stereo unspecified)
inactive: [1] 64.7% | [2] 1.3% | [3] 41.1% | [4] 5.3% | [5] 57.5% | [6] 33.9%

COc1ccc2c3ccc4c(c3n(C)c2c1)C(=O)c1ccccc1C4=O
inactive: [1] -38.3% | [2] -36.2% | [3] -53% | [4] -14.7% | [5] -22.8% | [6] -46.1%

CCCCCN(CCCCC)C(=O)C(C)Br (stereo unspecified)
inactive: [1] -3.6% | [2] -12.9% | [3] 12.8% | [4] -12.9% | [5] 44.9% | [6] 3.1%

N#CCCN(CCC#N)c1ccc(C=O)cc1
inactive: [1] 20.3% | [2] 8.05% | [3] 17.2% | [4] -4.25% | [5] 26.6% | [6] 13.6%

c1ccc(CCc2ccnc3ccccc23)cc1
inactive: [1] 8.15% | [2] 3.1% | [3] -2.9% | [4] 1.6% | [5] 9.15% | [6] 5.55%

CC(C)OC(=O)N1C(=O)C2C3CCC(O3)C2C1=O (stereo unspecified)
inactive: [1] 9.2% | [2] 8.25% | [3] 15.2% | [4] 10.4% | [5] 9.65% | [6] 16.1%

O=C(Oc1ccccc1)C(c1ccccc1)c1ccccc1
inactive: [1] -9.95% | [2] 0.7% | [3] 7.95% | [4] -59.7% | [5] 16.7% | [6] -10.5%

CCCCNC(=O)NC/C(Br)=C/Br
inactive: [1] 1.75% | [2] 5.15% | [3] 1.4% | [4] -3.75% | [5] 1.85% | [6] -5.2%

Cc1cccc(C)c1OC(=O)/C=C/c1ccccc1
inactive: [1] 31.3% | [2] -10.5% | [3] 33% | [4] -11.2% | [5] -11.8% | [6] 1.05%

COc1ccc(CC[n+]2cccc(/C(=N/O)c3ccccc3)c2)cc1OC
inactive: [1] 46.9% | [2] -8.3% | [3] 25.2% | [4] 2.7% | [5] 8.25% | [6] 6.35%

CCc1c(C)[nH]c2c1C(=O)CCC2
inactive: [1] 15.6% | [2] -4.65% | [3] 38.1% | [4] 18.1% | [5] 24.9% | [6] 46.9%

Clc1ccc(C2OCCCO2)cc1
inactive: [1] -21.1% | [2] 7.8% | [3] -9.7% | [4] 10.2% | [5] -8.4% | [6] -1.65%

CC(O)CC1CC(=O)CCC1=O (stereo unspecified)
inactive: [1] 0.35% | [2] -18.1% | [3] -10.7% | [4] -29.2% | [5] -5.85% | [6] 8.3%

Cc1ccc2[nH]c(=S)[nH]c(=S)c2c1
inactive: [1] 19.9% | [2] 5% | [3] 13.2% | [4] -19.8% | [5] -33.2% | [6] 36%

Cn1c(=O)c2c(ncn2C2C(=O)NNC2=O)n(C)c1=O
inactive: [1] -7.15% | [2] -8.45% | [3] -17.2% | [4] 2.35% | [5] 7.55% | [6] 0.9%

CCOC(=O)c1c(O)[nH]c(=O)c(CC)c1C
inactive: [1] -13.2% | [2] -29.3% | [3] -45.8% | [4] -16.4% | [5] -30.8% | [6] -4.1%

Cc1cc(Cl)c(Cl)cc1NC(=O)c1ccccc1Cl
inactive: [1] 1.55% | [2] -11.3% | [3] 4% | [4] -9.25% | [5] 8.9% | [6] -5.25%

CC(C)CNC(=O)C(=O)NCC(C)C
inactive: [1] -4.65% | [2] -9.7% | [3] -1.6% | [4] -41.5% | [5] -21.4% | [6] -2.4%

CN(C)N=Nc1ccc(C(=O)NC(Cc2ccccc2)C(=O)O)cc1 (stereo unspecified)
inactive: [1] 1.45% | [2] -4.1% | [3] 3.2% | [4] 0.55% | [5] 3.3% | [6] 6.45%

O=C(C[n+]1cccc(CO)c1)c1ccc(-c2ccc(C(=O)C[n+]3cccc(CO)c3)cc2)cc1
inactive: [1] 22.8% | [2] 5.35% | [3] 31.7% | [4] -4.7% | [5] -1.7% | [6] 11.7%

CN1C/C(=C\c2ccc(N(C)C)cc2)C(=O)/C(=C/c2ccc(N(C)C)cc2)C1
inactive: [1] -17.6% | [2] -8.05% | [3] -2.2% | [4] -1.35% | [5] 4.05% | [6] -9.85%

CN(C)c1ccc(/C=C2\CCc3ccccc3C2=O)cc1Br
inactive: [1] 5.6% | [2] -12.1% | [3] -13.9% | [4] -9.05% | [5] 3.95% | [6] -26.6%

Cc1nn2c(=O)n(-c3cccc(-n4nnc5c(-c6ccccc6)c(C)nn5c4=O)c3C)nnc2c1-c1ccccc1
inactive: [1] 33.9% | [2] 40.4% | [3] 30.2% | [4] 46.1% | [5] 43.2% | [6] 43.9%

COc1cc(/C=N/N=C(\N)NO)cc(OC)c1OC
inactive: [1] -6.5% | [2] 3.85% | [3] 2.4% | [4] 6.35% | [5] 1% | [6] 4.55%

CC(O)/C=C/C(CCC(C)CO)C(C)C (stereo unspecified)
inactive: [1] -17% | [2] -27.6% | [3] -26% | [4] -10.2% | [5] -25.9% | [6] -16%

CCC(CC)=C(c1ccc(C)cc1)c1ccc(C)cc1
inactive: [1] -25.2% | [2] -12.7% | [3] -1.9% | [4] -52.8% | [5] 4.7% | [6] -12.4%

CCCCCCCCCCCCCCCc1c(NC(C)(CC)[P+](=O)O)c(=O)n(C)n1C (stereo unspecified)
inactive: [1] -41.5% | [2] -32.5% | [3] -7.45% | [4] -29.9% | [5] -12.2% | [6] -18.8%

CNC(=S)NNC1=NCCCN1
inactive: [1] -48.5% | [2] -10.2% | [3] -25.9% | [4] 13.8% | [5] 9.75% | [6] -9.9%

Cc1ccc(S(=O)(=O)Nc2cc3c(cc2NC(=O)C(F)(F)F)-c2ccccc2C3)cc1
inactive: [1] 52.8% | [2] -9% | [3] 38.8% | [4] -7.4% | [5] -1.25% | [6] 46%

CC12CCC(/C(=C/N3CCCCC3)C1=O)C2(C)C (stereo unspecified)
inactive: [1] 12.8% | [2] 10.2% | [3] 1.75% | [4] -17.8% | [5] 22.4% | [6] 5.05%

CC(=O)Oc1cccc(OC(C)=O)c1
inactive: [1] 41.8% | [2] 38.9% | [3] 25.2% | [4] 12.1% | [5] 6.8% | [6] 34.9%

CCOCC(=O)N[C@H]1CCc2cc(OC)c(OC)c(OC)c2-c2ccc(SC)c(=O)cc21
inactive: [1] 10.7% | [2] 26.9% | [3] 12.2% | [4] -53.6% | [5] -8.3% | [6] 47.1%

O=C(Nc1ccc(Cl)c(Cl)c1)Oc1ccccc1Cl
inactive: [1] -15.2% | [2] -29.6% | [3] -4.9% | [4] -36% | [5] -16.4% | [6] -29.9%

CC(C)OP(=O)(OC(C)C)C([CH2][Sn]([CH3])([CH3])[Cl])P(=O)(OC(C)C)OC(C)C
inactive: [1] 5.75% | [2] -0.8% | [3] 0.45% | [4] 0.25% | [5] -2.1% | [6] -1.45%

CC1(COc2ccccc2)NC(=O)c2ccccc2O1 (stereo unspecified)
inactive: [1] -5.85% | [2] -13.4% | [3] 10.6% | [4] -46.2% | [5] 0.85% | [6] -6.25%

O=C(O)c1ccccc1/C=N\NC1=NCCN1
inactive: [1] -45.1% | [2] -13.4% | [3] -11.4% | [4] 12.7% | [5] -13.7% | [6] -6.35%

O=C(Nc1c(Oc2ccc(Cl)c(Cl)c2)ccc(Cl)c1S(=O)(=O)O)Nc1c(Oc2ccc(Cl)c(Cl)c2)ccc(Cl)c1S(=O)(=O)O
inactive: [1] 22.2% | [2] -3.25% | [3] 13.9% | [4] 11.7% | [5] 22.1% | [6] 22.2%

CC(=O)NNc1nc(C)c(C(/C=C/c2ccc(Cl)cc2)=N/NC(=S)NN)s1
inactive: [1] 34.1% | [2] 20.4% | [3] 45% | [4] 15.8% | [5] 11.8% | [6] 9.75%

Cc1ccc2nc(-c3ccc(-c4nc5ccc(C)cc5o4)c(O)c3)oc2c1
inactive: [1] -36.3% | [2] -14.4% | [3] -27.1% | [4] 2.95% | [5] -17.2% | [6] -24.8%
